PubChem BioAssay (EPA / NIEHS)
Records with an inconclusive call do not appear. Calls of active or inactive are those of the source. Rule for the calls: active = hit-call score of the fitted dose curve at least 0.9, where 1 is the maximum; inconclusive = response in the unintended direction; inactive = score below 0.9.

Assays:
[1] = molecular target: Estrogen receptor (Homo sapiens) (UniProt P03372); experiment: NVS_NR_hER: NovaScreen (NVS) Nuclear Receptor Binding Assay for human Estrogen Receptor (ER) (AID 2283348)
Method in brief: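 Radioligand competitive displacement binding to estrogen receptor from MCF7 extract, cell-free; 18 h after dosing, scintillation read-out. Primary screen in duplicate at 25 uM; actives followed up in concentration series; loss of signal vs DMSO.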

[2] = molecular target: Estrogen receptor (Homo sapiens) (UniProt P03372); experiment: OT_ER_ERaERa_1440: Odyssey Thera (OT) 24-hour HEK293T Protein-Complementation Assay for Estrogen Receptor-alpha/-alpha Homodimer (AID 2283349);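 note: hits raise fluorescence above DMSO for agonists and antagonists alike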
Method in brief: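 HEK293T cells stably expressing the human ER alpha ligand-binding domain (aa 310-547) as a homodimer PCA were dosed for 24 hours. Fluorescence intensity was read by laser scanning cytometry, and gain of signal was fitted relative to DMSO vehicle.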

[3] = molecular target: Androgen Receptor/SRC-1 Co-activator, AR (gene 367) (UniProt P10275); experiment: OT_AR_ARSRC1_0960: Odyssey Thera (OT) 16-hour HEK293T Protein-Complementation Assay for Androgen Receptor/SRC-1 Co-activator (AID 2283353);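 note: actives raise the signal above DMSO so potency reflects increased AR and SRC-1 complex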
Method in brief: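 HEK293T cells stably expressing AR and SRC-1 fused to split Venus YFP fragments via (Gly4Ser)2 linkers were dosed for 16 h. Nuclear/cytoplasmic fluorescence ratio at 488 nm, ≥400 cells per image, fitted for gain of signal versus DMSO.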

[4] = molecular target: Androgen Receptor/SRC-1 Co-activator, AR (gene 367) (UniProt P10275); experiment: OT_AR_ARSRC1_0480: Odyssey Thera (OT) 8-hour HEK293T Protein-Complementation Assay for Androgen Receptor/SRC-1 Co-activator (AID 2283354);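 note: hits raise the complementation signal above DMSO so AC50 marks enhancers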
Method in brief: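 HEK293T cells stably expressing AR and SRC-1 fused to Venus YFP fragments, imaged 8 h after dosing. Complementation fluorescence scored as nuclear/cytoplasmic ratio at 488 nm in at least 400 cells per image; gain fitted versus DMSO.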

[5] = molecular target: Estrogen receptor (Homo sapiens) + Estrogen receptor beta (Homo sapiens) (UniProt P03372+Q92731); experiment: OT_ER_ERaERb_1440: Odyssey Thera (OT) 24-hour HEK293T Protein-Complementation Assay for Estrogen Receptor-alpha/-beta Homodimer (AID 2283356);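 note: heteromer of ER alpha and ER beta binding domains; hits raise reporter fluorescence and both agonists and antagonists give an increase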
Method in brief: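 Readout: mean fluorescence intensity in nucleus (agonists) or nucleus plus cytoplasm (antagonists), read by laser scanning cytometer after 24 h compound exposure of HEK293T cells carrying ERα/ERβ LBD fragment-complementation constructs; DMSO baseline.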

[6] = molecular target: chimpanzee Androgen Receptor (AR), AR (gene 747460) (UniProt O97775); experiment: NVS_NR_cAR: NovaScreen (NVS) Nuclear Receptor Binding Assay for chimpanzee Androgen Receptor (AR) (AID 2283346);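 note: radioligand displacement from AR measured by scintillation counting in a cell-free assay; a loss of bound radioligand signal versus DMSO counts as binding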
Method in brief: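 Radioligand binding to chimpanzee AR expressed in Sf9/Sf21 cells, cell-free, measured 72 h after dosing by lysate-based scintillation counting. Loss of signal vs DMSO; initial duplicate screen at 25 uM, actives retested in concentration series.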

[7] = molecular target: Estrogen receptor beta (Homo sapiens) (UniProt Q92731); experiment: OT_ER_ERbERb_0480: Odyssey Thera (OT) 8-hour HEK293T Protein-Complementation Assay for Estrogen Receptor-beta/-beta Homodimer (AID 2283357);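 note: active means signal gain over DMSO baseline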
Method in brief: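 Fluorescence intensity, nuclear for agonists and nuclear plus cytoplasmic for antagonists, was quantified by laser scanning cytometry versus vehicle after 8 h treatment. The cells were HEK293T stably carrying ER beta LBD fragment-complementation partners.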

PGR (gene 5241) = PGR (gene 5241) (UniProt P06401); experiment: NVS_NR_hPR: NovaScreen (NVS) Nuclear Receptor Binding Assay for human Progestron Receptor (PR) (AID 2283360);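 note: active means loss of bound radioligand signal versus DMSO baseline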
Method in brief: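 T47D lysate; tritiated or iodinated radioligand; scintillation count at 18 h. DMSO = negative control/baseline. Primary: 25 uM, duplicate. Secondary: concentration series for actives.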

[8] = molecular target: human Constitutive Androstane Receptor (CAR), NR1I3 (gene 9970) (UniProt Q14994); experiment: NVS_NR_hCAR_Antagonist: NovaScreen (NVS) Nuclear Receptor Binding Assay for human Constitutive Androstane Receptor Antagonism (CAR) (AID 2283344)
Method in brief: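 Cell-free TR-FRET binding read 1 h after dosing, antagonist mode; loss of signal versus DMSO baseline. Primary screen in duplicate at a single 25 uM; actives retested in concentration series.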

[9] = molecular target: Bile acid receptor (Homo sapiens) (UniProt Q96RI1); experiment: NVS_NR_hFXR_Antagonist: NovaScreen (NVS) Nuclear Receptor Binding Assay for human Farnesoid X Receptor Antagonism (FXR) (AID 2283350)
Method in brief: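 Cell-free TR-FRET ligand-binding read-out on human FXR (NR1H4) in antagonist mode, measured 1 h after dosing. Primary screen in duplicate at 25 uM, actives retested in concentration series; signal loss scored versus DMSO.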

[10] = molecular target: Retinoic acid receptor alpha (Homo sapiens) (UniProt P10276); experiment: NVS_NR_hRAR_Antagonist: NovaScreen (NVS) Nuclear Receptor Binding Assay for human Retinoic Acid Alpha Receptor Antagonism (RAR) (AID 2283358)
Method in brief: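 Cell-free TR-FRET binding assay with extracted human RARalpha in antagonist mode, read 2 h after dosing. Loss of signal was fitted relative to DMSO; the primary screen used 25 uM in duplicate, with concentration series on follow-up.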

[11] = molecular target: human Peroxisome Proliferator-activated Receptor alpha (PPARa), PPARA (gene 5465) (UniProt Q07869); experiment: NVS_NR_hPPARa: NovaScreen (NVS) Nuclear Receptor Binding Assay for human Peroxisome Proliferator-activated Receptor alpha (PPARa) (AID 2283359);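 note: activity means loss of TR-FRET signal versus DMSO baseline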
Method in brief: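 Cell-free TR-FRET binding assay with extracted PPARα protein, read 1 h after dosing. Primary screen in duplicate at 25 uM, with actives retested in concentration series. Loss of signal versus DMSO.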

[12] = molecular target: bovine Estrogen Receptor (ER), ESR1 (gene 407238) (UniProt P49884); experiment: NVS_NR_bER: NovaScreen (NVS) Nuclear Receptor Binding Assay for bovine Estrogen Receptor (ER) (AID 2283345);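 note: actives lower the bound radioligand count which means they displace the ER ligand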
Method in brief: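 Scintillation counting of displaced radioligand gave the readout; bovine uterine membrane extract supplied the receptor. Measured 18 h post-dose, normalized to DMSO baseline. Single 25 uM duplicate screen preceded concentration-response follow-up.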

[13] = molecular target: human Thyroid Receptor Alpha (TRa), THRA (gene 7067) (UniProt P10827); experiment: NVS_NR_hTRa_Antagonist: NovaScreen (NVS) Nuclear Receptor Binding Assay for human Thyroid Receptor Alpha Antagonism (TRa) (AID 2283362);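 note: activity is loss of signal relative to DMSO baseline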
Method in brief: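 AlphaLISA chemiluminescent immunoassay readout, taken 1 h post-dosing in a cell-free system with extracted protein. Activity was scored as signal loss against DMSO negative control, from duplicate single-concentration (25 uM) testing followed by concentration-response follow-up.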

Estrogen receptor (Homo sapiens), sequence (P03372 whole entry, looked up, the tested form may be a part): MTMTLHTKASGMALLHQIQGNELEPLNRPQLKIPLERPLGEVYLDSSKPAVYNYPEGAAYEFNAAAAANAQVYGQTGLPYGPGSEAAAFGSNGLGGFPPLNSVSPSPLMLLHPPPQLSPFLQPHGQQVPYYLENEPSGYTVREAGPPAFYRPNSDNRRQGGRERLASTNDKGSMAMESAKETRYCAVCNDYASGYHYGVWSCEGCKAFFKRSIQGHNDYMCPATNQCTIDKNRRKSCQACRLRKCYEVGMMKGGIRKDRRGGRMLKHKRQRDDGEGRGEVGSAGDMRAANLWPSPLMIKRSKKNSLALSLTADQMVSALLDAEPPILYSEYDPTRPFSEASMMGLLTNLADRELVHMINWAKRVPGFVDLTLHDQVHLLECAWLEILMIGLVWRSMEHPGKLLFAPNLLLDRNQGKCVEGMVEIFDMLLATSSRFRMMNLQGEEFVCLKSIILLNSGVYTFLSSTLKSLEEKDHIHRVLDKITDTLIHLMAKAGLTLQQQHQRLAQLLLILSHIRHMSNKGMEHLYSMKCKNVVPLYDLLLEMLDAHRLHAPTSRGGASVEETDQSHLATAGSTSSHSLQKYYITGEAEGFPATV
Androgen Receptor/SRC-1 Co-activator, AR (gene 367), sequence (P10275 whole entry, looked up, the tested form may be a part): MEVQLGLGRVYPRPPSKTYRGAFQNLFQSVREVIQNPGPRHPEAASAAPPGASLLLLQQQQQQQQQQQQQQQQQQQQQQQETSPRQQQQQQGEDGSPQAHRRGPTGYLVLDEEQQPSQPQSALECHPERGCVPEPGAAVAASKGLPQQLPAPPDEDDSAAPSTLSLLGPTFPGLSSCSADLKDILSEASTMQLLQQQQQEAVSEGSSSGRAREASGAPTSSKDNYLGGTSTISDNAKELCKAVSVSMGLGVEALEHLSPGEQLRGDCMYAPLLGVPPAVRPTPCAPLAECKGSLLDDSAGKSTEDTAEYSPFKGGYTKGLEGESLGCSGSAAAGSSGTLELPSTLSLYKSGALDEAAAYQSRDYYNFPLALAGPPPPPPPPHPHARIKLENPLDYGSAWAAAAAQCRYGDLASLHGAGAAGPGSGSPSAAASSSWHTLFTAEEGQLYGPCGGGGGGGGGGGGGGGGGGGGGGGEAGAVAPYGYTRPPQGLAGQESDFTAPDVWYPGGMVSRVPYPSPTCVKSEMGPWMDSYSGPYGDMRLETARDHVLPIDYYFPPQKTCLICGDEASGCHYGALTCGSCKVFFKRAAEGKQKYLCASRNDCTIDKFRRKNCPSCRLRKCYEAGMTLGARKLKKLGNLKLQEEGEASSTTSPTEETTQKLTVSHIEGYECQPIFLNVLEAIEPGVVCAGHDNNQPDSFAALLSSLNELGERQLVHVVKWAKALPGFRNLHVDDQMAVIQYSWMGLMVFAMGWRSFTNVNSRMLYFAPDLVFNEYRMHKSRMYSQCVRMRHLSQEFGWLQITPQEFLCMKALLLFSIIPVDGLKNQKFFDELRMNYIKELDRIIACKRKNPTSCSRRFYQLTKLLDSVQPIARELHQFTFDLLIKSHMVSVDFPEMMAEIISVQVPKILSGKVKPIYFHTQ
human Peroxisome Proliferator-activated Receptor alpha (PPARa), PPARA (gene 5465), sequence (Q07869 whole entry, looked up): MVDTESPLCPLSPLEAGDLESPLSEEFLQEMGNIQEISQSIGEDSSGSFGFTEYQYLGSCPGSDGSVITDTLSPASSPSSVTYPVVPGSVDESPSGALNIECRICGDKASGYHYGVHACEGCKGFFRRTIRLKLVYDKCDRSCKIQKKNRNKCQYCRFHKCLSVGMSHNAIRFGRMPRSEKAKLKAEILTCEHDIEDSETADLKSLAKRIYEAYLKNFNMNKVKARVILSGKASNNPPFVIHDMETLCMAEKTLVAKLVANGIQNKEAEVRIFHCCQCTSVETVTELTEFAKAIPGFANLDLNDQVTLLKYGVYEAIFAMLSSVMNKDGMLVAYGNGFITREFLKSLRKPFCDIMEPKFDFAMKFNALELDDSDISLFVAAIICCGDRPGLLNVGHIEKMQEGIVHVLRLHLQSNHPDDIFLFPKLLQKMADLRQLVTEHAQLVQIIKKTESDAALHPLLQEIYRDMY
human Constitutive Androstane Receptor (CAR), NR1I3 (gene 9970), sequence (Q14994 whole entry, looked up): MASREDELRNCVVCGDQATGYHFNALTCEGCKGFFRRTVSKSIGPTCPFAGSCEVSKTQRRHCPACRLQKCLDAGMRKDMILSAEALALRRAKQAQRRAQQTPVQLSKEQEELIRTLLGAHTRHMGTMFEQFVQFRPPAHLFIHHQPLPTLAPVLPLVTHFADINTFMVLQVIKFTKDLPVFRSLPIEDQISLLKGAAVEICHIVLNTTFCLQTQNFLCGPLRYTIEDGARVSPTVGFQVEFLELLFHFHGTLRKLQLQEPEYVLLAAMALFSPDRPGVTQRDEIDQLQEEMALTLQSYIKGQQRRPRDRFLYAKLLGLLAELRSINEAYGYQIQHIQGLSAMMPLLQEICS
Estrogen receptor (Homo sapiens) + Estrogen receptor beta (Homo sapiens), sequence (P03372 whole entry, looked up, the tested form may be a part): as the sequence (P03372 whole entry, looked up, the tested form may be a part) above
Estrogen receptor (Homo sapiens) + Estrogen receptor beta (Homo sapiens), sequence (Q92731 whole entry, looked up, the tested form may be a part): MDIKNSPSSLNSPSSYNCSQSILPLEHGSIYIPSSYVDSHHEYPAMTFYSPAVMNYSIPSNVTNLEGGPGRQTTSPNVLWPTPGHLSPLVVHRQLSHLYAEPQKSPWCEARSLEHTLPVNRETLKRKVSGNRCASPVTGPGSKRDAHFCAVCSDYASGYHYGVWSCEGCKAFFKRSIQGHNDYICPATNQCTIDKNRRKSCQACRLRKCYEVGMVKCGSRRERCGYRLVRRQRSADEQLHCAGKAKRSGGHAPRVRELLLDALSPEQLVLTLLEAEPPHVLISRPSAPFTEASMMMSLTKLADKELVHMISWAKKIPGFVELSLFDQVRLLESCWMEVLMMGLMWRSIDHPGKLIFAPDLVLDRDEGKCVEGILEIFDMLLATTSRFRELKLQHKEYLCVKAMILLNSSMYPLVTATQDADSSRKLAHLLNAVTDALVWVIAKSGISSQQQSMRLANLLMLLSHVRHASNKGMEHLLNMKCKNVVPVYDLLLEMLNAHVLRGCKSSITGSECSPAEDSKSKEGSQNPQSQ
bovine Estrogen Receptor (ER), ESR1 (gene 407238), sequence (P49884 whole entry, looked up): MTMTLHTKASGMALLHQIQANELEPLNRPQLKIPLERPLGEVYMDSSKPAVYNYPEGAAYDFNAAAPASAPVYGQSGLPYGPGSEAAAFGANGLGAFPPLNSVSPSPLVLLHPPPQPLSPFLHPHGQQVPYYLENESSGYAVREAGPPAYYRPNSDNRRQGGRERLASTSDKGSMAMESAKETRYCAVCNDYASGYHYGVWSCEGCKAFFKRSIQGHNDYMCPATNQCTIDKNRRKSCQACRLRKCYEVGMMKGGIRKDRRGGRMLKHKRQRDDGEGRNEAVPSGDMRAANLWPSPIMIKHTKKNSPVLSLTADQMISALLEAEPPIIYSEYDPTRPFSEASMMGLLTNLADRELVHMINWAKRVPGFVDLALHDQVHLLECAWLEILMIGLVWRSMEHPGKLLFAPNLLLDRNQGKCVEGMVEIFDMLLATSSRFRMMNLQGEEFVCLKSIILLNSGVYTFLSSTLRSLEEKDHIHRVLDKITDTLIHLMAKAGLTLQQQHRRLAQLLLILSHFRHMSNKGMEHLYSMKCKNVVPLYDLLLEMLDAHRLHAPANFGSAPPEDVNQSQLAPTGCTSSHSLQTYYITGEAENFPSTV
Retinoic acid receptor alpha (Homo sapiens), sequence (P10276 whole entry, looked up): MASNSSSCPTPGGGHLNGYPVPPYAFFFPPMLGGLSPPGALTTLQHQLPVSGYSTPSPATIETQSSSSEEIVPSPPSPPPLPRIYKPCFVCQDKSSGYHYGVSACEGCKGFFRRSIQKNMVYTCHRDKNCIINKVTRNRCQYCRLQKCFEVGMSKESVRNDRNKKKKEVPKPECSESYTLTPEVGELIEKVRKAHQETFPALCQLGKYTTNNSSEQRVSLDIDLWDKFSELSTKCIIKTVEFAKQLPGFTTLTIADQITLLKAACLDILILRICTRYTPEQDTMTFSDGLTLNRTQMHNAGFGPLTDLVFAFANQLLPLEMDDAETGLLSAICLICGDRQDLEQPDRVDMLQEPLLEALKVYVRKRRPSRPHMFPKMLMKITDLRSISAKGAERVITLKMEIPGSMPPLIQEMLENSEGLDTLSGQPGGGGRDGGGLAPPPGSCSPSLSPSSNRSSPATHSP
Bile acid receptor (Homo sapiens), sequence (Q96RI1 whole entry, looked up): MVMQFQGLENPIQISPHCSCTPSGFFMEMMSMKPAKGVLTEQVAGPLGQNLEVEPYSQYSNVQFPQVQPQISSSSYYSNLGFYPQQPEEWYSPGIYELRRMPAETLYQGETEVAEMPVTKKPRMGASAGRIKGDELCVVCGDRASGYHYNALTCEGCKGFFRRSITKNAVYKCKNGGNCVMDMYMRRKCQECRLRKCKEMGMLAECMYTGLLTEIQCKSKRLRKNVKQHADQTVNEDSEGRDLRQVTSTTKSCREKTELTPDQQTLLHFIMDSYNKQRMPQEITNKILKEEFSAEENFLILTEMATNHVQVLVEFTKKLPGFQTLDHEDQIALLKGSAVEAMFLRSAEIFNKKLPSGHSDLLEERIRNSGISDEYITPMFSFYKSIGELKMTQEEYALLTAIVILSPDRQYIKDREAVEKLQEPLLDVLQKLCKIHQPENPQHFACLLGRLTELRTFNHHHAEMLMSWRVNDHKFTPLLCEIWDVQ

Q: Which results are given for `O=C(Nc1ccccc1)c1ccccc1I`?
A: outcome [1]: inactive; outcome [2]: inactive; outcome [3]: inactive; outcome [4]: inactive; outcome [5]: inactive

Q: Which AC50 [6] does the source give for `Nc1ccc([N+](=O)[O-])cc1` here?
A: 25 µM (active)

Q: And the outcome [3]?
A: inactive

Q: What about the outcome [4] of the same compound?
A: inactive

Q: And the outcome [7]?
A: inactive

Q: And the outcome (PGR (gene 5241))?
A: inactive

Q: With `CCNS(=O)(=O)C(F)(F)C(F)(F)C(F)(F)C(F)(F)C(F)(F)C(F)(F)C(F)(F)C(F)(F)F` as the compound, how does the AC50 [8] read?
A: 24.1 µM (active)

Q: And the outcome [9]?
A: inactive

Q: And the outcome [3]?
A: inactive

Q: What about the outcome [4] of the same compound?
A: inactive

Q: And the outcome [10]?
A: inactive

Q: And the outcome [11]?
A: inactive

Q: Which outcome [12] does the source give for `Brc1ccc(Oc2ccccc2)cc1` here?
A: inactive

Q: And the outcome [2]?
A: inactive

Q: For `Oc1ccccc1Cl`, which outcome [8] is on record?
A: inactive

Q: And the outcome [11]?
A: inactive

Q: `ClC1=C(Cl)[C@]2(Cl)[C@H]3[C@H]([C@@H]4C=C[C@H]3C4)[C@@]1(Cl)C2(Cl)Cl` was tested. Which outcome [1] did it give?
A: inactive

Q: What about the outcome [2] of the same compound?
A: inactive

Q: Which results are given for `CCCCC(CC)COC(=O)c1ccc(C(=O)OCC(CC)CCCC)c(C(=O)OCC(CC)CCCC)c1` (centres undefined)?
A: AC50 [8]: 10.7 µM (active); outcome [3]: inactive; outcome [4]: inactive

Q: How did the outcome [1] turn out when `Clc1ccc(C(c2ccc(Cl)cc2)C(Cl)Cl)cc1` was run?
A: inactive

Q: What about the outcome [2] of the same compound?
A: inactive

Q: And the outcome [11]?
A: inactive

Q: What about the outcome [13] of the same compound?
A: inactive
